Compound activity (PubChem)
PostGolgi ctrl: growth of the yeast control strain, post-Golgi counter-screen; efflux-deficient yeast background strain, growth absorbance A615, 16 h; inhibition, % at 10 µM; 98,000 tested, 5% active
Smad3 FoxH1 inh: blocks human Smad3 binding to FoxH1 peptide. P84022. TR-FRET Smad3/Dy647-FoxH1 peptide binding, europium anti-His. inhibition, % at 25 µM. 88,000 tested, 0.29% active;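 active = compounds that reduce the energy-transfer binding signal between the protein and its labelled peptide by more than half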
Target sequence (P84022 whole entry, looked up): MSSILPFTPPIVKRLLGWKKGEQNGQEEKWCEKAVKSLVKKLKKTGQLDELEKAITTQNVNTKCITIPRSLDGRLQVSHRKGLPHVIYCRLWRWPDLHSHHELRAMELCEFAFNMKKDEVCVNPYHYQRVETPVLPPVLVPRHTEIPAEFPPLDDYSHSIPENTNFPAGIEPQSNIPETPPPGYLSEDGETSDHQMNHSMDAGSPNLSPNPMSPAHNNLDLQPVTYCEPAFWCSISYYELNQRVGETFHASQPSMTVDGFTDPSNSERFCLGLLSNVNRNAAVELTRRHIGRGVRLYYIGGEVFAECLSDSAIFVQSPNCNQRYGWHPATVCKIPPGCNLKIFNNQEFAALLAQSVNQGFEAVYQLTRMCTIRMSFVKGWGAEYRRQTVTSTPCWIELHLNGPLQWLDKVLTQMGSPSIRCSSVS
TNAP act DEA: activates human TNAP at intermediate phosphate acceptor concentration; purified TNAP, CDP-star luminescence, 100 mM DEA, 30 min; hits give high values; scale: 0 levamisole-inhibited, 1 vehicle-only enzyme; activation factor at 20 µM; 64,000 tested, under 10 active; AID 813;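 active = activation factor of at least 2 at 20 µM, relative to controls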
Cav32 inh: blocks human Cav3.2 T-type calcium channel. Cav3.2-expressing cells, Fluo-4 calcium fluorescence FDSS; hits give low values. 100,000 tested, 4% active. B-score at 10 µM. O95180;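 active = single-dose well whose peak fluorescence ratio is a statistical outlier from its plate by either plate-standardised score or position-corrected B-score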
PostGolgi yeast: growth inhibition of a yeast mutant, post-Golgi transport screen; post-Golgi transport phenotypic cell assay; inhibition, % at 10 µM; 98,000 tested, 0.9% active;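 note: yeast cells grown in 1536-well plates; yeast grown about 18 h at 30C before absorbance read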
DAT uptake mod: changed human dopamine transporter uptake under cocaine IC80; Q01959; LLC-PK1 hDAT cells, [14C]-dopamine uptake with cocaine IC80; actives deviate in either direction; B-score at 10 µM; 110,000 tested, 1.3% active; AID 449768;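 active = Z score or B-score, a plate-position-corrected score, falls beyond the plate's 99.7% confidence bounds, in either direction; inactive = both scores lie inside the 99.7% bounds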
Hits are given with their value; . = inactive; / = not tested or not shown. Hits are enriched below; roughly 8.7% of the tested compounds scored in any of these assays. Cut-off read from the data, not from the text of the source, unless noted: active = inhibition above about 30%; inactive = the rest.

SMILES	PostGolgi ctrl	Smad3 FoxH1 inh	TNAP act DEA	Cav32 inh	PostGolgi yeast	DAT uptake mod
CCOc1cccc2c1OC1(C)CC2NC(=O)N1c1ccc(OC)cc1 (configuration not stated)	.	/	.	.	.	.
O=C(c1ccc(Cl)cc1)N1CCCC(c2ccccc2)=N1	36.0	/	/	.	.	.
CCC(C)Sc1nc2c(c(=O)[nH]c(=O)n2C)n1CCc1ccccc1 (configuration not stated)	.	.	/	.	.	.
Cc1cccc(NC(=S)NC(NC(=O)c2ccco2)C(Cl)(Cl)Cl)c1 (configuration not stated)	.	.	/	-6.05	.	.
O=C(NCCN1CCN(Cc2ccccc2)CC1)C1c2ccccc2C(=O)N2CCc3ccccc3C12 (configuration not stated)	.	.	.	.	.	.
O=C(NCCN1CCOCC1)c1cc2c(=O)n3ccccc3nc2n1Cc1ccccc1	.	.	.	.	.	.
CNC(=O)COC(=O)c1[nH]c(C)c(C(C)=O)c1C	.	.	/	.	.	.
CC(C)Cc1cc(C(=O)N2N=C(C(F)F)CC2(O)C(F)F)c2ccccc2n1 (configuration not stated)	/	.	/	-7.04	/	.
O/N=C(/Cc1ccccn1)c1ccccc1	.	.	.	.	.	.
Cc1ccc(-c2csc(NC(=O)c3cccc(N4C(=O)CCC4=O)c3)n2)o1	.	.	.	-5.2	.	.
CC1=C(CC[C@H](C)CO)O[C@@H]2C[C@@H]3[C@H]4CC[C@H]5C[C@@H](O)CC[C@]5(C)[C@@H]4CC(=O)[C@@]3(C)[C@H]12	/	99	/	/	/	/
O=S(=O)(Cc1ccccc1)N1CCCC(c2nc(-c3ccc(F)cc3)no2)C1 (configuration not stated)	33	.	.	.	.	.
O=C(CCn1ccc2ccccc21)NC1CCCc2ccccc21 (configuration not stated)	.	.	/	/	.	.
O=C(NC(NCC1CCCO1)C(Cl)(Cl)Cl)c1cccc2ccccc12 (configuration not stated)	.	/	/	-5	.	.
Cc1ccccc1N(CC(=O)N/N=C/c1ccc(N(C)C)cc1)C(=O)c1ccccc1	.	/	/	-4.5	.	/
Nc1nc(SCC(=O)Nc2ccccc2Sc2ccc(Cl)cc2)n[nH]1	.	.	/	-5.9	.	.
COc1cccc(C(=O)NCCn2ccc3ccccc32)c1	40.4	.	.	.	.	.
CC12CC(NC(=O)N1c1ccc(C(=O)N3CCN(c4ccc(F)cc4)CC3)cc1)c1ccccc1O2 (configuration not stated)	.	.	.	-5.3	.	.
COc1ccc(N2C(=O)CSC23C(=O)N2c4c(cccc43)C(C)=CC2(C)C)cc1 (configuration not stated)	31.6	.	/	.	.	.
CC(C)CNC(=O)CSc1nnc(-c2cccc(S(=O)(=O)N3CCCCC3)c2)o1	.	.	/	.	.	.
CCCCN=c1sc(C(=O)OC)cc(=O)n1CCCC	.	/	.	.	.	.
CCc1nn(CC(=O)NCCCN2CCc3ccccc3C2)c(=O)c2cc3sccc3n12	.	.	.	.	.	.
N#CCCN1CCN(C(=S)c2ccc(-c3ccc(Cl)c(Cl)c3)o2)CC1	33	.	.	.	.	.
Oc1ccc2ccccc2c1/C=C/c1ccc2c(Br)cc(Br)c(O)c2n1	/	.	/	/	/	/
Cn1c(Oc2ccc(Cl)cc2)c(C=O)c2ccccc21	.	/	/	.	.	.
SMILES	PostGolgi ctrl	Smad3 FoxH1 inh	TNAP act DEA	Cav32 inh	PostGolgi yeast	DAT uptake mod
Cc1ccc(-c2csc(NC(=O)CSC3=NCCS3)n2)cc1	/	.	/	.	/	.
COc1cccc(OCCCCN2CCCCC2)c1	.	.	.	.	.	.
CCCCNC(=O)NC1(C(F)(F)F)Oc2ccccc2O1	.	.	/	.	.	-1.88
OC[C@H](S)CS	/	85.7	/	/	/	/
CCOc1ccccc1NC(=O)C1=C(C)NC(=O)NC1c1cccc(OC)c1OC (configuration not stated)	.	.	.	.	.	.
CCC(Sc1nc2cc3c(cc2c(=O)n1Cc1ccco1)OCO3)C(=O)NCCOC (configuration not stated)	31.0	.	/	.	.	.
CC(C)(C)CC(=O)Nc1nnc(C(F)(F)F)s1	/	.	/	.	/	2.8
O=C(Cc1ccccc1)NCC1CCCO1 (configuration not stated)	.	.	/	.	.	.
CCCN(CCO)Cc1cccc(Cl)c1	.	.	.	.	.	.
N#C/C(C(=O)c1ccccc1)=C1/SC=C(N)N1c1ccccc1	.	.	.	.	.	.
CC(C)=C1C2CCC1C(C(=O)NCc1ccccc1)C2C(=O)O (configuration not stated)	.	.	.	.	.	.
CC(C)(C)N1CC(COc2ccccc2)OC1=O (configuration not stated)	.	.	.	.	.	-8.9
COCCNC(=O)CNC(=O)c1nn(-c2ccc(OC)c(Cl)c2)c(=O)c2ccccc12	.	.	/	.	.	-6.8
COc1ccc(S(=O)(=O)N2CCC(C(=O)NCc3ccccn3)CC2)cc1OC	.	.	/	.	.	.
Cc1cc(=O)oc2c1ccc1oc(/C(=N/O)c3ccccc3)c(C)c12	35	.	.	.	.	.
CCOC(=O)Nc1c(C)n(C)n(-c2ccccc2)c1=O	/	.	/	.	/	.
COC(=O)c1ccccc1NC(=O)CSc1ccccc1	.	.	.	/	.	-9
CCCCN(CCCC)CCCNC(=O)C12CN(Cc3ccccc3)CC1C(c1cccc([N+](=O)[O-])c1)=NO2 (configuration not stated)	.	/	/	-3.2	.	.
O=C(NCCc1ccccc1)C1CCN(S(=O)(=O)N2CCCC2)CC1	.	.	.	.	33	.
Cc1nc2ccc(-c3ccccc3)cc2o1	.	.	.	.	.	0.82
Clc1ccc(-c2noc(CCCOc3ccccc3)n2)cc1	.	.	/	.	.	.
CCOc1ccc2ncc(C(=O)c3ccc(OC)cc3)c(N3CCN(CC)CC3)c2c1	/	/	/	.	/	.
Cc1ccc(NC(=O)CSc2nc(NS(=O)(=O)c3ccccc3)cc(=O)[nH]2)cc1	.	.	/	.	.	.
Cc1csc(NC(=O)CCc2ccc(S(=O)(=O)N3CCOCC3)cc2)n1	.	.	/	.	.	.
O=C(NCCN1CCCCC1)c1ccc(=O)oc1	.	.	.	.	.	.
CCOP(=O)(OCC)c1nc(-c2ccc(C)cc2)oc1N1CCOCC1	/	/	/	.	/	.
